Data from the supplement of paper PMC4237247.

These compounds were tested on HeLa (assay: percent cells in G1/S phase; higher = more G1/S content). Conditions: 10 µM; 20 h; hit class: G2/M-phase inhibitor.
Method: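 HTS of 79,827 drug-like compounds at 10 uM. HeLa cells in 384-well plates were treated for 20 h, fixed, stained with Vybrant DyeCycle Green and scanned on an Acumen eX3 cytometer to give per-well cell cycle profiles. Only G2/M hits (>=67% G2/M) are listed.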

Structure (SMILES) | percent cells in G1/S phase
COc1ccccc1NC1=CC(=O)CC(c2ccccc2)C1 (centres undefined) | 21.6%
CC(=O)Nc1ccc(Nc2nc(-c3c(C)nc4ccccn34)cs2)cc1 | 14.3%
CC(=O)O[C@H]1C(=O)[C@@]2(C)[C@H]([C@H](OC(=O)c3ccccc3)[C@]3(O)C[C@H](OC(=O)[C@H](O)[C@@H](NC(=O)c4ccccc4)c4ccccc4)C(C)=C1C3(C)C)[C@]1(OC(C)=O)CO[C@@H]1C[C@@H]2O [Paclitaxel] | 16.5%
COC(=O)Nc1nc2cc(C(=O)c3ccccc3)ccc2[nH]1 [Mebendazole] | 22.1%
O=C(CSc1nc2ccc([N+](=O)[O-])cc2s1)c1ccc(Cl)cc1 | 22.6%
O=C(O)c1ccccc1SC1CC(=O)N(c2ccc(Br)cc2)C1=O (centres undefined) | 17.9%
O=c1[nH]c(/C=C/c2ccccc2F)nc2ccccc12 | 19.2%
COc1cc(NS(=O)(=O)c2ccc(NC(C)=O)cc2)c(OC)cc1Cl | 23.2%
COc1cc(-c2onc3ccc(Cl)cc23)cc(OC)c1OC | 15.6%
COC(=O)Nc1nc2cc(Sc3ccccc3)ccc2[nH]1 [Fenbendazole] | 26.3%
COc1ccc(/C=C/c2ccc3cccc(O)c3n2)cc1C | 22.4%
COC(=O)Nc1nc2ccc(SC(C)C)cc2[nH]1 [Methiazole] | 19.6%
O=c1[nH]c(/C=C/c2ccccc2)nc2ccccc12 | 24.1%
CCN(CC)CCN1C(=O)C(=O)C(=C(O)c2ccccc2)C1c1ccccc1F (centres undefined) | 20.9%
